From PubChem BioAssay (Tox21)
Unmarked numbers belong to inactive results. Calls come from the whole dose curve; as a rule, active = well fitted curve in the direction sought with a large enough effect in the repeat runs; inconclusive = weak or mixed curves; inactive = flat fitted curve, though single readings scatter.

Assay: qHTS assay to test for compound auto fluorescence at 535 nm (green) in HEK293 cells (AID 720680)
Settings: green autofluorescence 485/535 nm; series mostly up to 46 µM; fluorescence, % of fluorescein: at the top concentration
Description: U.S. Tox21 Program National Center for Advancing Translational Sciences [NCATS] NIH Chemical Genomics Center [NCGC] U.S. Environmental Protection Agency [EPA] National Institutes of Environmental Health Sciences [NIEHS] National Toxicology Program [NTP] U.S. Food and Drug Administration [FDA] Tox21 Assay Overview: Compound auto fluorescence often interferes with screening of the compound library against various biological targets and signaling pathways. Some of these compounds may have fluorophoric properties. Such properties may interfere with the assay outputs resulting in false positives and/or negatives. To decrease such complications and ensure the compound activities are relevant in terms of biological response, the Tox21 10K compound library was screened for auto fluorescence. From the fluorophores used as reporter signals in our screening assays, the auto fluorescence equivalencies of compounds against three fluorophores have been evaluated: Triamterene, Fluorescein and Rose Bengal sodium for blue, green and red fluorescence, respectively. The fluorescence intensities were measured using Excitation/Emission wavelengths at 405/460nm, 485/535nm and 540/590nm for blue, green and red labels, respectively. This assay includes the green fluorescence data.
Tox21 Assay Protocol Summary: 2,000 HEK293 cells in 5 uL of culture medium containing 10% dialyzed FBS per well were dispensed into black wall/clear bottom 1536-well plates using a Multidrop Combi Dispenser (Thermo Scientific). The assay plates were incubated for 4-5 hr at 37C to allow cell attachment to the well bottom, followed by the transfer of 23 nL compound or DMSO vehicle by a pintool work station (Kalypsys, San Diego, CA). After the assay plates were incubated overnight at 37C and 5% CO2, fluorescence intensities in the assay plates were measured by an Envision (PerkinElmer, Shelton, CT) plate reader using three labels for measuring blue, green and red fluorescence at […] 460, 535 and 590nm respectively.
% is set by controls: 0 for no effect and ±100 for the full control effect.

For `O=C(OCc1ccccc1)c1cccnc1`, which “fluorescence, % of fluorescein” value is on record?
The value was 0.0023%.

For `C=C1CC[C@H](O)CC1=C/C=C1\CCC[C@]2(C)[C@@H]([C@H](C)CCCC(C)(C)O)CC[C@@H]12`, which “fluorescence, % of fluorescein” value is on record?
The value was 0.189%.

With `Cc1cccc(C)c1N(CCCc1cccnc1)C(=O)C(C)N` (stereo not given) as the compound, how does the “fluorescence, % of fluorescein” value read?
Its value is -0.0032%.

Which “fluorescence, % of fluorescein” value does the source give for `COC(F)(F)C(Cl)Cl` here?
The value was 0.0721%.

For `CC1=C(/C=C/C(C)=C/C=C/C(C)=C/C=C/C=C(C)/C=C/C=C(C)/C=C/C2=C(C)C(=O)CCC2(C)C)C(C)(C)CCC1=O`, which “fluorescence, % of fluorescein” value is on record?
Its value is 0.0375%.

With `CC1(C)S[C@@H]2[C@H](NC(=O)C(N)c3ccccc3)C(=O)N2[C@H]1C(=O)OC1OC(=O)c2ccccc21` (stereo not given in full) as the compound, how does the “fluorescence, % of fluorescein” value read?
The value was 0.006% [at 18.6 µM].

Which “fluorescence, % of fluorescein” value does the source give for `CC1(C)[C@@H]2CC[C@@]1(C)[C@H](OC(=O)CSC#N)C2` here?
Its value is -0.0303%.

Which “fluorescence, % of fluorescein” value does the source give for `CN1CCN(CCC=C2c3ccccc3Sc3ccc(S(=O)(=O)N(C)C)cc32)CC1` here?
The value was 0.0543%.

For `O=C1CCC(=O)N1CO`, which “fluorescence, % of fluorescein” value is on record?
The value was 0.0068%.

For `CCC[C@@H]1C[C@@H](C(=O)N[C@@H]([C@H]2O[C@H](SC)[C@H](O)[C@@H](O)[C@H]2O)[C@H](C)Cl)N(C)C1`, which “fluorescence, % of fluorescein” value is on record?
The value was -0.179%.

For `CC[C@H]1NC(=O)[C@@H](NC(=O)c2ncccc2O)[C@@H](C)OC(=O)[C@H](c2ccccc2)NC(=O)[C@@H]2CC(=O)CCN2C(=O)[C@H](Cc2ccccc2)N(C)C(=O)[C@@H]2CCCN2C1=O`, which “fluorescence, % of fluorescein” value is on record?
The value was 0.106%.

With `CC(=O)Nc1c(I)c(C(=O)O)c(I)c(N(C)C(C)=O)c1I` as the compound, how does the “fluorescence, % of fluorescein” value read?
Its value is -0.0315%.

With `O=C(Cc1cccs1)N[C@@H]1C(=O)N2C(C(=O)[O-])=C(C[n+]3ccccc3)CS[C@H]12` as the compound, how does the “fluorescence, % of fluorescein” value read?
Its value is 0.321%.

With `COC(=O)[C@H]1[C@H]2C[C@@H]3c4[nH]c5cc(OC)ccc5c4CCN3C[C@H]2C[C@H](OC)[C@@H]1OC` as the compound, how does the “fluorescence, % of fluorescein” value read?
Its value is 0.633%.

For `CCCC1([C@H](O)C/C=C/[C@H]2[C@H](O)CC(=O)[C@@H]2CCCCCCC(=O)OC)CCC1`, which “fluorescence, % of fluorescein” value is on record?
The value was 0.0774%.

Which “fluorescence, % of fluorescein” value does the source give for `CCCCCCCCCCCCCCCCCC(=O)[O][Al]` here?
The value was -0.124%.

With `CN[C@@H]1[C@@H](O)[C@@H](O[C@@H]2[C@@H](O)[C@H](OC3OC(CN)=CCC3N)[C@@H](N)C[C@H]2N)OC[C@]1(C)O` (stereo not given in full) as the compound, how does the “fluorescence, % of fluorescein” value read?
The value was -0.0472% [at 18.6 µM].

With `C[C@H](N)C(=O)N[C@@H](C)P(=O)(O)O` as the compound, how does the “fluorescence, % of fluorescein” value read?
Its value is 0.0173%.

For `C[C@]12CCC(=O)C[C@@H]1CC[C@@H]1[C@@H]2CC[C@]2(C)C=CC[C@@H]12`, which “fluorescence, % of fluorescein” value is on record?
The value was -0.0062%.

With `CCC(=O)Oc1ccc2c(c1)CC[C@@H]1[C@@H]2CC[C@]2(C)[C@@H](OC(=O)CC)CC[C@@H]12` as the compound, how does the “fluorescence, % of fluorescein” value read?
The value was 0.0596%.

For `Cn1nnnc1SCC1=C(C(=O)O)N2C(=O)[C@@H](NC(=O)[C@H](OC=O)c3ccccc3)[C@H]2SC1`, which “fluorescence, % of fluorescein” value is on record?
The value was 0.189%.

Which “fluorescence, % of fluorescein” value does the source give for `CC(=O)O[C@]1(C(C)=O)CC[C@H]2[C@@H]3CCC4=CC(=O)CC[C@]4(C)[C@@]3(F)[C@@H](O)C[C@@]21C` here?
Its value is -0.0112%.

For `COc1cc(C[C@@H]2NCCc3cc(O)c(O)cc32)cc(OC)c1OC`, which “fluorescence, % of fluorescein” value is on record?
Its value is -0.0691%.

With `CC1(O)CCC(C(C)(C)O)CC1` (stereo not given) as the compound, how does the “fluorescence, % of fluorescein” value read?
The value was -0.025%.

With `CC1(C)C(\C=C/C=C\C=C/C=C2/N(CCCCS(=O)(=O)O)c3ccc4ccccc4c3C2(C)C)=[N+](CCCCS(=O)(=O)[O-])c2ccc3ccccc3c21` as the compound, how does the “fluorescence, % of fluorescein” value read?
The value was 0.455%.

With `COC1=C(C(=O)O)N2C(=O)[C@@H](NC(=O)[C@H](N)C3=CCC=CC3)[C@H]2SC1` as the compound, how does the “fluorescence, % of fluorescein” value read?
The value was 0.112%.

With `CCC(C)(C)OC(=O)N[C@@H](Cc1c[nH]c2ccccc12)C(=O)N[C@@H](CCSC)C(=O)N[C@@H](CC(=O)O)C(=O)N[C@@H](Cc1ccccc1)C(N)=O` as the compound, how does the “fluorescence, % of fluorescein” value read?
Its value is 0.86%.

Which “fluorescence, % of fluorescein” value does the source give for `CO[C@@H]1[C@@H](O[C@@H]2O[C@H](C)[C@@H](O[C@H]3C[C@@](C)(O)[C@@H](O)[C@H](C)O3)[C@H](N(C)C)[C@H]2O)[C@@H](CC=O)C[C@@H](C)[C@@H](O[C@@H]2CC[C@H](N(C)C)[C@@H](C)O2)/C=C/C=C/C[C@@H](C)OC(=O)C[C@H]1O` here?
Its value is 0.0434% [at 18.6 µM].

Which “fluorescence, % of fluorescein” value does the source give for `C#C[C@]1(O)CC[C@H]2[C@@H]3CCC4=C/C(=N/O)CC[C@@H]4[C@H]3CC[C@@]21CC` here?
The value was 0.0058%.

With `Cc1cccc(C)c1Nc1ncccc1C(=O)O` as the compound, how does the “fluorescence, % of fluorescein” value read?
Its value is -0.0591%.

With `O=C(CO)[C@@H](O)[C@H](O)[C@@H](O)C(=O)O` as the compound, how does the “fluorescence, % of fluorescein” value read?
The value was 0.105%.

With `OCCO[C@@H]1[C@@H](O)[C@H](O)[C@@H](CO)O[C@@H]1O` as the compound, how does the “fluorescence, % of fluorescein” value read?
The value was 0.0171%.

With `C[N+](C)(CCCCCC[N+](C)(C)C1c2ccccc2-c2ccccc21)C1c2ccccc2-c2ccccc21` as the compound, how does the “fluorescence, % of fluorescein” value read?
The value was -0.0079%.

For `CC1(C)S[C@@H]2[C@H](NC(=O)Cc3ccccc3)C(=O)N2[C@H]1C(=O)O`, which “fluorescence, % of fluorescein” value is on record?
The value was -0.0201%.

With `CCCCCCCCCCCCCCCC(=O)O[C@@H]1[C@@H](O)[C@@H](O)[C@@H]([C@H](NC(=O)[C@@H]2C[C@@H](CCC)CN2C)[C@H](C)Cl)O[C@@H]1SC` as the compound, how does the “fluorescence, % of fluorescein” value read?
Its value is -0.137%.

With `O=C(Nc1ccc(/C=C/c2ccc(NC(=O)c3cc(S(=O)(=O)O)c4cccnc4c3O)cc2S(=O)(=O)O)c(S(=O)(=O)O)c1)c1cc(S(=O)(=O)O)c2cccnc2c1O` as the compound, how does the “fluorescence, % of fluorescein” value read?
The value was -0.149%.

Which “fluorescence, % of fluorescein” value does the source give for `CC1(C)S[C@@H]2[C@H](NC(=O)[C@H](N)c3ccccc3)C(=O)N2[C@H]1C(=O)OCOC(=O)[C@@H]1N2C(=O)C[C@H]2S(=O)(=O)C1(C)C` here?
Its value is -0.0003%.

With `C#C[C@]1(O)CC[C@H]2[C@@H]3CCC4=CC(=O)CC[C@@H]4[C@H]3C(=C)C[C@@]21CC` as the compound, how does the “fluorescence, % of fluorescein” value read?
Its value is -0.0515%.

Which “fluorescence, % of fluorescein” value does the source give for `CC1CCCC1` here?
The value was -0.0028% [at 91.3 µM].

Which “fluorescence, % of fluorescein” value does the source give for `O=C(O)c1cc(N=Nc2ccc(O)c(C(=O)O)c2)ccc1O` here?
Its value is -0.0634%.
